Measurements from the supplement of paper PMC8728848.
Shown is part of a subset that was picked to be rich in the strongest signals.

Columns and labels:
Assay in all cases: glycan array binding signal (z-score within array); higher = stronger binding
Conditions in all cases: glycan notation: IUPAC condensed, linker removed
[1] = biological target: Gal(b1-4)GlcNAc(b1-2)[Gal(b1-4)GlcNAc(b1-4)]Man(a1-3)[Gal(b1-4)GlcNAc(b1-2)[Gal(b1-4)GlcNAc(b1-6)]Man(a1-6)]Man(b1-4)GlcNAc(b1-4)GlcNAc
In short: (§1)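 Glycan array binding is given as a within-array Z-score, which can be read as non-binding when negative. The arrays, 3228 of them, came from the Consortium for Functional Glycomics database and were retained only where the protein sequence was available. Z-scores were averaged across arrays of the same protein sequence at different concentrations or buffers and across linkers.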

[2] = biological target: Gal(b1-4)GlcNAc(b1-2)[Gal(b1-4)GlcNAc(b1-6)]Man(a1-6)[Gal(b1-4)GlcNAc(b1-2)Man(a1-3)]Man(b1-4)GlcNAc(b1-4)[Fuc(a1-6)]GlcNAc
In short: as §1

[3] = biological target: Gal(b1-4)GlcNAc(b1-3)Gal(b1-3)GlcNAc
In short: as §1

[4] = biological target: Gal(b1-4)GlcNAc(b1-3)Gal(b1-4)GlcNAc(b1-2)Man(a1-3)[Gal(b1-4)GlcNAc(b1-3)Gal(b1-4)GlcNAc(b1-2)Man(a1-6)]Man(b1-4)GlcNAc(b1-4)[Fuc(a1-6)]GlcNAc
In short: as §1

[5] = biological target: Gal(b1-4)GlcNAc(b1-3)Gal(b1-4)GlcNAc(b1-3)Gal(b1-4)GlcNAc
In short: as §1

[6] = biological target: Gal(b1-4)GlcNAc(b1-3)Gal(b1-4)GlcNAc(b1-3)Gal(b1-4)GlcNAc(b1-2)Man(a1-3)[Gal(b1-4)GlcNAc(b1-3)Gal(b1-4)GlcNAc(b1-3)Gal(b1-4)GlcNAc(b1-2)Man(a1-6)]Man(b1-4)GlcNAc(b1-4)GlcNAc
In short: as §1

[7] = biological target: Gal(b1-4)GlcNAc(b1-3)Gal(b1-4)GlcNAc(b1-3)Gal(b1-4)GlcNAc(b1-2)Man(a1-3)[Gal(b1-4)GlcNAc(b1-3)Gal(b1-4)GlcNAc(b1-3)Gal(b1-4)GlcNAc(b1-2)Man(a1-6)]Man(b1-4)GlcNAc(b1-4)[Fuc(a1-6)]GlcNAc
In short: as §1

[8] = biological target: Gal(b1-4)GlcNAc(b1-3)Gal(b1-4)GlcNAc(b1-3)Gal(b1-4)GlcNAc(b1-3)Gal(b1-4)GlcNAc(b1-2)Man(a1-3)[Gal(b1-4)GlcNAc(b1-3)Gal(b1-4)GlcNAc(b1-3)Gal(b1-4)GlcNAc(b1-3)Gal(b1-4)GlcNAc(b1-2)Man(a1-6)]Man(b1-4)GlcNAc(b1-4)[Fuc(a1-6)]GlcNAc
In short: as §1

[9] = biological target: Gal(b1-4)GlcNAc(b1-3)Gal(b1-4)GlcNAc(b1-3)Gal(b1-4)GlcNAc(b1-3)Gal(b1-4)GlcNAc(b1-3)Gal(b1-4)GlcNAc(b1-2)Man(a1-3)[Gal(b1-4)GlcNAc(b1-3)Gal(b1-4)GlcNAc(b1-3)Gal(b1-4)GlcNAc(b1-3)Gal(b1-4)GlcNAc(b1-3)Gal(b1-4)GlcNAc(b1-2)Man(a1-6)]Man(b1-4)GlcNAc(b1-4)GlcNAc
In short: as §1

[10] = biological target: Gal(b1-4)GlcNAc(b1-3)Gal(b1-4)GlcNAc(b1-3)Gal(b1-4)GlcNAc(b1-3)Gal(b1-4)GlcNAc(b1-3)Gal(b1-4)GlcNAc(b1-3)Gal(b1-4)GlcNAc(b1-2)Man(a1-3)[Gal(b1-4)GlcNAc(b1-3)Gal(b1-4)GlcNAc(b1-3)Gal(b1-4)GlcNAc(b1-3)Gal(b1-4)GlcNAc(b1-3)Gal(b1-4)GlcNAc(b1-3)Gal(b1-4)GlcNAc(b1-2)Man(a1-6)]Man(b1-4)GlcNAc(b1-4)GlcNAc
In short: as §1

[11] = biological target: Gal(b1-4)GlcNAc(b1-3)Gal(b1-4)GlcNAc(b1-3)[Gal(b1-4)GlcNAc(b1-3)Gal(b1-4)GlcNAc(b1-6)]GalNAc
In short: as §1

[12] = biological target: Gal(b1-4)GlcNAc(b1-6)GalNAc
In short: as §1

Gal3S4S(b1-4)GlcNAc = biological target: Gal3S4S(b1-4)GlcNAc
In short: as §1

Gal4S6S(b1-4)GlcNAc = biological target: Gal4S6S(b1-4)GlcNAc
In short: as §1

GalNAc6S(b1-4)GlcNAc = biological target: GalNAc6S(b1-4)GlcNAc
In short: as §1

[13] = biological target: GlcNAc6S(b1-3)Gal(b1-4)GlcNAc
In short: as §1

[14] = biological target: Man(a1-2)Man(a1-3)[Man(a1-2)Man(a1-6)]Man
In short: as §1

[15] = biological target: Man(a1-2)Man(a1-3)[Man(a1-2)Man(a1-6)]Man(a1-6)[Man(a1-2)Man(a1-2)Man(a1-3)]Man(b1-4)GlcNAc(b1-4)GlcNAc
In short: as §1

Man(b1-4)GlcNAc = biological target: Man(b1-4)GlcNAc
In short: as §1

Neu5Ac(a2-3)Gal = biological target: Neu5Ac(a2-3)Gal
In short: as §1

[16] = biological target: Neu5Ac(a2-3)Gal(b1-3)GlcNAc(b1-4)Gal(b1-4)Glc
In short: as §1

[17] = biological target: Neu5Ac(a2-3)Gal(b1-3)[GlcNAc(b1-6)]GalNAc
In short: as §1

Neu5Ac(a2-3)Gal(b1-4)Glc = biological target: Neu5Ac(a2-3)Gal(b1-4)Glc
In short: as §1

[18] = biological target: Neu5Ac(a2-3)Gal(b1-4)GlcNAc(b1-2)Man(a1-3)[Neu5Ac(a2-6)Gal(b1-4)GlcNAc(b1-2)Man(a1-6)]Man(b1-4)GlcNAc(b1-4)GlcNAc
In short: as §1

[19] = biological target: Neu5Ac(a2-3)Gal(b1-4)GlcNAc(b1-6)[Gal(b1-3)]GalNAc
In short: as §1

[20] = biological target: Neu5Ac(a2-3)[Neu5Ac(a2-6)]GalNAc
In short: as §1

[21] = biological target: Neu5Ac(a2-6)Gal(b1-4)GlcNAc(b1-2)Man(a1-3)[Gal(b1-4)GlcNAc(b1-2)Man(a1-6)]Man(b1-4)GlcNAc(b1-4)GlcNAc
In short: as §1

[22] = biological target: Neu5Gc(a2-3)Gal(b1-4)GlcNAc(b1-3)Gal(b1-4)GlcNAc(b1-2)Man(a1-3)[Neu5Gc(a2-3)Gal(b1-4)GlcNAc(b1-3)Gal(b1-4)GlcNAc(b1-2)Man(a1-6)]Man(b1-4)GlcNAc(b1-4)GlcNAc
In short: as §1

B1: PX14343H-pdi-506-26-506 (Parabacteroides distasonis) (protein)
chain: QPTGTMTTDSKLTSKESALALTNSAYLKNTVFNKMTPGWGCNTILLLEYMTGKATSENSQSNYKDFQDLLVSDRSLYIEDWWQDCYAGIANCNLALQKLGEFENLDASLVNGYMAEVKFMRALYYFYLVRIFGDVPKITTVQSELGELQVSRAPVKEIYDEIIIPDLLEAEQSDLAFSDHTGRVSMGAVKALLADVYLTYAGYPLQGGKSYYAESAKRSLEVIKSNEYTLFTDYESLRLPSQNNKGEFIYQVQFSLNKRHNESVRIFLPSRSGISAYDLEYGSLIPTKEFVESFEKGDKRTEEKQYFFTNYKGHPSKFSPGAAELEFMDLNGYYIYKFFDQVAVDNTAKSDLNWSVYRYTDVLLMYAEAQVNADGTPNQQSIDIVNQIRGRAGLAPFKQTNASAFLEEVWDQRYFDLCYENKMWFDMLRTRKIRDDKSGEYVDFIGYKTNWGKVYTETQLLFPIPLSERQANPNLTQNQGY
[1]
  glycan array binding signal (z-score): -0.221
[2]
  glycan array binding signal (z-score): 0.886
[3]
  glycan array binding signal (z-score): -0.366
[4]
  glycan array binding signal (z-score): 6.92
[5]
  glycan array binding signal (z-score): -0.114
[6]
  glycan array binding signal (z-score): 3.24
[7]
  glycan array binding signal (z-score): 6.72
[8]
  glycan array binding signal (z-score): 0.292
[9]
  glycan array binding signal (z-score): 0.552
[10]
  glycan array binding signal (z-score): 4.45
[11]
  glycan array binding signal (z-score): 0.311
[12]
  glycan array binding signal (z-score): -0.235
Gal3S4S(b1-4)GlcNAc
  glycan array binding signal (z-score): -0.293
Gal4S6S(b1-4)GlcNAc
  glycan array binding signal (z-score): -0.505
GalNAc6S(b1-4)GlcNAc
  glycan array binding signal (z-score): 0.278
[13]
  glycan array binding signal (z-score): -0.337
[14]
  glycan array binding signal (z-score): -0.49
[15]
  glycan array binding signal (z-score): -0.329
Man(b1-4)GlcNAc
  glycan array binding signal (z-score): -0.406
Neu5Ac(a2-3)Gal
  glycan array binding signal (z-score): -0.52
[16]
  glycan array binding signal (z-score): -0.388
[17]
  glycan array binding signal (z-score): -0.522
Neu5Ac(a2-3)Gal(b1-4)Glc
  glycan array binding signal (z-score): -0.335
[18]
  glycan array binding signal (z-score): 4.89
[19]
  glycan array binding signal (z-score): -0.127
[20]
  glycan array binding signal (z-score): -0.483
[21]
  glycan array binding signal (z-score): 2.9
[22]
  glycan array binding signal (z-score): -0.486
